Assay results taken from PubChem BioAssay (NCI).
Compounds without any hit were thinned out: in the full panel of roughly 83,000, 20% have a hit.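 For each line, cells grew in 96-well plates with the test compound present at a single concentration for 48 hours.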 Values without a mark were called inactive. The source made the active and inactive calls. How the source made its calls: active means growth percent below 10; inactive means the rest.

tested on: NCI-H23 lung; assay: NCI-60 one-dose screen, 48 h (100 = growth as untreated, 0 = no growth, -100 = all killed); conditions: 10 µM unless noted

SMILES	growth
COc1cc(Cn2cc3c(c2)-c2onc(CN4CCOCC4)c2CC3)cc(OC)c1OC	94.6%
CC/C(=C/c1cc(OC)ccc1O)c1ccc2cc(OC)ccc2[o+]1	64.2%
O=C(O)c1ccc(-n2cc(CNc3cc(F)c(F)c(F)c3)c(-c3cccc(F)c3)n2)cc1	84.9%
C=CCn1c(SCC(=O)Nc2ccc(C(=O)/C=C/c3cccc([N+](=O)[O-])c3)cc2)nnc1-c1c[nH]c2ccccc12	94.1%

tested on: NCI-H226 lung; assay: as above; conditions: 10 µM unless noted

SMILES	growth
CCCCCc1ccc(S(=O)(=O)Nc2cc(-c3csc(NC(=O)CN4CCN(CCO)CC4)n3)ccc2OC)cc1	82.9%
N/C(=N\C(N)=N\c1nc2ccccc2s1)c1ccc(C(F)(F)F)cc1	69.6%
CCn1c(SCC(=O)Nc2cccc(C(=O)/C=C/c3ccc(Br)cc3)c2)nc2ccccc2c1=O	88.9%
O=S(=O)(NCCCNc1nccc(-c2[nH]c(-c3ccccc3)nc2-c2ccc(Cl)c(O)c2)n1)c1ccc(Br)cc1	38.3%
CS(=O)(=O)Nc1cc(-c2ccc3ncc(C#N)c(N[C@H](CO)c4ccccc4)c3c2)cnc1Cl	56.2%
Cn1ccnc1C(=O)/C=C/c1ccc(CNC(=O)c2ccc(Cl)cc2)cc1	4.1% (active)
O=C(Cn1cc(-c2ccccc2)nn1)Nc1nc(-c2ccc(Cl)cc2)cs1	106%
Nc1cc(F)ccc1NC(=O)c1ccc(NC(=O)C/C=C/c2cccnc2)cc1	70.8%
CCOC(=O)C1=NNC(c2ccc(Cl)cc2)C1C(=O)N1C(=S)NC(=O)C1CC(C)C (configuration not stated)	92%
COc1ccc(S(=O)(=O)NCCCNc2nccc(-c3[nH]c(-c4ccccc4)nc3-c3ccc(Cl)c(O)c3)n2)cc1	103%
N=c1c2cc(-c3ccccc3)oc2ncn1/N=C/c1ccc(Br)cc1	71.3%
CS(=O)(=O)Nc1cc(-c2ccc3ncc(C#N)c(Nc4cccc(Cl)c4F)c3c2)cnc1Cl	10.4%
C=CCn1c(SCC(=O)Nc2ccc(C(=O)/C=C/c3ccc(Cl)cc3)cc2)nnc1-c1c[nH]c2ccccc12	68%
Cc1ccc(NC(=O)c2ccc(CN3CCN(C)CC3)cc2)cc1Oc1ccc(-c2[nH]nc3ncnc(N)c23)cc1	98.5%
c1ccc(C(c2nc3ncncc3[nH]2)N2CSc3nc4ccccc4n3C2)cc1 (configuration not stated)	98.7%
COc1ccc(Cn2cc3c(c2-c2cc(OC)c(OC)c(OC)c2)CCc2c(CN4CCCC4)noc2-3)cc1	61.7%
CC1=CC(=O)C2=C(C)CC(OC(=O)CCc3ccccc3)[C@@H]3[C@H](OC(=O)[C@@H]3C)[C@@H]12 (some centres not stated)	97.9%
CCCCCc1ccc(S(=O)(=O)Nc2cccc(-c3csc(NC(=O)CN4CCN(CCO)CC4)n3)c2)cc1	92.3%
O=C(Nc1ccc(F)c(F)c1)c1cc(-c2ccc(F)cc2F)ccc1O	3.67% (active)

SMILES	growth
COc1c(N2CC3CCCNC3C2)c(F)cc2c(=O)c(C(=O)N/N=C/c3ccc(N(C)C)cc3)cn(C3CC3)c12 (configuration not stated)	98.5%
CC(=O)C1=C(C)NC(NN)=NC1c1cccc(Cl)c1 (configuration not stated)	103%
C=CCn1c(SCC(=O)Nc2ccc(C(=O)/C=C/c3ccc(Br)cc3)cc2)nnc1-c1c[nH]c2ccccc12	84.7%
COc1cc(Cn2cc3c(c2)-c2onc(CN4CCCC4)c2CC3)cc(OC)c1OC	88.4%
O=C1Nc2ccccc2/C1=C/c1ccc(CO)n1-c1ccc(Cl)cc1	81%
O=C(CSc1nc2ccccc2c(=O)n1-c1ccc(Cl)cc1)N/N=C/c1ccc(N2CCCCC2)cc1	38.2%
Cc1ccc(-n2c(/C=C3\C(=O)Nc4ccccc43)ccc2CO)cc1	88.2%
NC(=O)c1c(NC(=O)c2ccc(F)cc2F)sc2c1CCC(=O)C2	88%
CCC(CC)N1C(=O)/C(=c2\sc3n(c2=O)NC2C(N=3)N(CC)C(=O)N2CC)c2ccccc21 (configuration not stated)	79.1%
Clc1cccc(/C=N/Nc2nc(N/N=C/c3cccc(Cl)c3Cl)nc(N3CCCCC3)n2)c1Cl	97.5%
CCn1c2ccccc2c2cc(-n3nncc3-c3ccccc3)ccc21	47.8%
Cc1c(Cl)cccc1S(=O)(=O)Nc1ccc2c(c1)C(=O)N(C1CCC(=O)NC1=O)C2=O (configuration not stated)	66.6%
COc1ccc(NC(=O)CSc2nnc(-c3ccc4nc(-c5ccccc5)[nH]c4c3)o2)cc1	96.2%
CCOP(=O)(OCC)OC[C@]12CCC(C)(C)C=C1[C@H]1CC[C@@H]3[C@@]4(C)CC[C@H](OP(=O)(OCC)OCC)C(C)(C)[C@@H]4CC[C@@]3(C)[C@]1(C)CC2	-72.3% (active)
CCOC(=O)C(=O)CC(=O)N1C(=S)NC(=O)C1CC(C)C (configuration not stated)	99.1%
COc1cc(Cn2cc3c(c2)-c2onc(CN4CCOCC4)c2CC3)cc(OC)c1OC	87.1%
CC/C(=C/c1cc(OC)ccc1O)c1ccc2cc(OC)ccc2[o+]1	78%
O=C(O)c1ccc(-n2cc(CNc3cc(F)c(F)c(F)c3)c(-c3cccc(F)c3)n2)cc1	93.9%
C=CCn1c(SCC(=O)Nc2ccc(C(=O)/C=C/c3cccc([N+](=O)[O-])c3)cc2)nnc1-c1c[nH]c2ccccc12	74.2%
